N370S GC – qHTS Assay for Inhibitors and Activators of N370S glucocerebrosidase as a Potential Chaperone Treatment of Gaucher Disease. Potency, µM (top dose mostly 59.4 µM), actives largely listed as inhibitors. N370S GC spleen homogenate, 4MU-glucoside fluorescence. Lysosomal acid glucosylceramidase (Homo sapiens), P04062. 0.092% of 330,000 active
aGal spleen mod – qHTS Assay for Inhibitors and Activators of Human alpha-Galactosidase From Spleen Homogenate. AID 2107, 2009. Alpha-galactosidase A (Homo sapiens), P06280. human spleen homogenate, 4MU-alpha-Gal fluorescence, 40 min. Potency, µM (top dose mostly 80 µM), most hits filed as inhibitors. 0.008% of 240,000 active
Target sequence (P06280 32-429 limits assumed): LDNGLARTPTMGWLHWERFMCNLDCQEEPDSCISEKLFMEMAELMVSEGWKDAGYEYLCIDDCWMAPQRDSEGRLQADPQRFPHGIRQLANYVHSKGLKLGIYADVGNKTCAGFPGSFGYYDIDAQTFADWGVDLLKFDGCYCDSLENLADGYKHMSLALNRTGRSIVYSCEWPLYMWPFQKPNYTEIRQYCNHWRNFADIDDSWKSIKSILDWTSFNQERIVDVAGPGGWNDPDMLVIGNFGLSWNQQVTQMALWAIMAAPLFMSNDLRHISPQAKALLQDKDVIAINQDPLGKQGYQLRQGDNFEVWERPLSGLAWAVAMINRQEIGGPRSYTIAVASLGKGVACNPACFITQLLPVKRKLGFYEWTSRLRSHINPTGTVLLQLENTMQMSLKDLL
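Spleen homogenate 1 ug + cpd (titration) + 4-MU-alpha-D-galactopyranoside 1 mM; 37C 40 min; 50 mM citrate/phosphate pH 5.0, 0.01% Tween-20; stop pH 10; fluorescence 365/440; AC50 via Hill.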
GAA spleen mod – qHTS Assay for Inhibitors and Activators of Human alpha-Glucosidase From Spleen Homogenate | human spleen homogenate, 4-MU-alpha-glucoside fluorescence | Lysosomal alpha-glucosidase (Homo sapiens), P10253 | 0.006% of 240,000 active | AID 2112, 2009 | Potency, µM (series often up to 79.9 µM), usual class: inhibitors
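Compounds were titrated against alpha-glucosidase in spleen homogenate at pH 5.0, with 1 mM 4-methylumbelliferyl substrate for 40 min at 37 C. Reactions were quenched with pH 10 NaOH/glycine and fluorescence measured.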
GAA inh – qHTS Assay for Inhibitors of Human alpha-Glucosidase as a Potential Chaperone Treatment of Pompe Disease; Lysosomal alpha-glucosidase (Homo sapiens), P10253; purified human GAA, 4-MU-alpha-glucoside fluorescence; Potency, µM (titrated, usually from 76.9 µM), usual class: inhibitors; 0.005% of 200,000 active; AID 1466, 2008
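Human alpha-glucosidase, 4 nM, pre-mixed with test compounds before 400 uM 4-methylumbelliferyl substrate; 20 min room temperature at pH 5.0. Fluorescence read after pH 10 stop; AC50 values from Hill-equation fits.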
GAA glycogen – qHTS Assay for Inhibitors and Activators of Human alpha-Glucosidase Cleavage of Glycogen | Lysosomal alpha-glucosidase (Homo sapiens), P10253 | recombinant GAA, glycogen substrate, Amplex Red glucose oxidase fluorescence | Potency, µM (series often up to 76.4 µM), most hits filed as inhibitors | 0.38% of 300,000 active;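 further: the screen sought inhibitors and activators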
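Recombinant human enzyme (4 nM); glycogen substrate; 37 C, 40 min, pH 5.0. Readout: coupled glucose oxidase/Amplex Red fluorescence.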
GLA inh pH 4.5 – qHTS Assay for Inhibitors of Human alpha-Galactosidase at pH 4.5. purified enzyme, 4-MU-alpha-Gal fluorescence, pH 4.5. activity change, negative = inhibition, % at 105 µM. 230,000 tested, under 10 active. AID 1467, 2008
Each line names hits and unclear results; the compound was inactive in the other large screens; ! = a repeat was not active. The list is not random: actives were taken first. Their share in the collection is about 0.41%. The call rests on the fitted dose curve; in most records, active means well fitted curve in the direction sought with a large enough effect; inconclusive means small, poorly fitted or top-dose-only effect, or another doubt; inactive means no such curve, though single readings can be large; an effect the other way counts as inactive or inconclusive.

Cc1ccc2occ(/C=N/NC(=O)c3ccc(O)cc3)c(=O)c2c1	none (no result: aGal spleen mod, GAA spleen mod, GAA inh, GLA inh pH 4.5)
COc1cccc2nc(-c3cccs3)nc(NN3C(=O)C=C(C)C3=O)c12	N370S GC inconclusive (no result: GAA inh, GAA glycogen, GLA inh pH 4.5)
O=C(O)CC/C(=N/Nc1ncc(C(F)(F)F)cc1Cl)C(=O)O	GAA glycogen 18µM
COc1cc(/C=C2\NC(=S)N(C)C2=O)ccc1O	GAA inh inconclusive, GAA glycogen 10µM, GLA inh pH 4.5 inconclusive
O=C1OC(N2C(=O)CC[C@H]2C(=O)Nc2ccc(F)c(F)c2)c2ccccc21 (stereo partly specified)	none (no result: aGal spleen mod, GAA spleen mod, GAA inh, GLA inh pH 4.5)
Cc1ccc(C)c(-c2nn(-c3cc(N4CCN(CCO)CC4)ccc3[N+](=O)[O-])c(=O)c3ccccc23)c1	N370S GC 16µM
O=C(c1ccc2ncsc2c1)N1CCN(c2ccc(O)cc2)CC1	GAA glycogen 9.9µM
O=C(O)c1cccc(-c2ccc(/C=N/Nc3nn[nH]n3)o2)c1	GAA glycogen 1.8µM
Cc1ccc(NNC(=O)c2c(F)cccc2Cl)cc1C	GAA glycogen 25µM (no result: GAA inh)
COC(=O)C#CC(=O)OC	none (no result: GAA inh, GAA glycogen, GLA inh pH 4.5)
COc1ccc2cc(C#N)c(=O)oc2c1	aGal spleen mod inconclusive (no result: GAA inh, GAA glycogen, GLA inh pH 4.5)
C=CCNC(=S)NN=C1CCCCCCC1	GAA glycogen 35µM
COc1ccc(C2=Nn3c(nnc3-c3cc(OC)ccc3OC)SC2)c(OC)c1	none (no result: GAA inh, GAA glycogen, GLA inh pH 4.5)
CCOC(=O)c1ccc(Nc2cc(C)nc(-c3ccccc3)n2)cc1	N370S GC 1.4µM (no result: aGal spleen mod, GAA spleen mod, GAA inh, GLA inh pH 4.5)
CC(C)OCCCn1c(=O)c2ccccc2n2c(CCC(=O)N3CCN(c4ccccn4)CC3)nnc12	N370S GC 20µM (no result: aGal spleen mod, GAA spleen mod, GAA inh, GLA inh pH 4.5)
COc1cccc(CS(=O)(=O)c2nnnn2-c2ccccc2)c1	none (no result: GAA inh, GAA glycogen)
COC(=O)c1cn(CCOc2ccccc2)c2ccccc12	none
COCCCNC(=S)N/N=C/c1ccc(O)cc1	GAA glycogen 32µM
CC[C@H](C)[C@H](NC(=O)[C@H](Cc1ccc(O)cc1)NC(=O)[C@@H](NC(=O)[C@@H](N)CCCN=C(N)N)C(C)C)C(=O)N[C@@H](Cc1cnc[nH]1)C(=O)N1CCC[C@H]1C(=O)N[C@@H](Cc1ccccc1)C(=O)O	none (no result: GAA inh, GAA glycogen, GLA inh pH 4.5)
CCOC(=O)c1[nH]c2cc(OC)c(OC)cc2c1N	GAA glycogen 28µM
Cc1cccc(Nc2nc(-c3ccc(O)cc3O)cs2)n1	GAA glycogen 40µM (no result: aGal spleen mod, GAA spleen mod, GAA inh, GLA inh pH 4.5)
O=C(c1cccc2cccc(O)c12)N1CCCCC1	GAA glycogen 25µM
C/C(=N\Nc1ccc(Cl)cc1)c1ccccn1	GAA glycogen 7.1µM
C/C(=C\C(=O)c1ccccc1)Nc1ccc2c(c1)OCO2	GAA glycogen 16µM
CCCCN1CCC[C@H]1CNC(=O)c1cc(C#N)c2ccccc2c1OC	none (no result: GAA inh, GAA glycogen, GLA inh pH 4.5)
Cc1ccc(NC(=S)NNC(=S)NCc2ccccc2)cc1	GAA glycogen 32µM
COc1ccc(C2=Nn3c(nnc3-c3ccccc3O)SC2)c(OC)c1	none (no result: GAA inh, GAA glycogen, GLA inh pH 4.5)
CC(=O)NNC(=O)c1cc2sccc2s1	GAA inh inconclusive
CN1CCc2c(n(CC(O)CNCc3ccccc3)c3ccccc23)C1=O (stereo unspecified)	GAA glycogen inconclusive
COc1ccc(N2CCN(C(=O)CSc3nnc(-c4cc5ccccc5cc4O)n3C)CC2)cc1	none
COc1ccc2c(Cl)c(C(=O)NN)sc2c1	GAA glycogen 16µM
Cc1c(C)n(Cc2ccccc2)c2ccc(C(=O)NCCN3CCOCC3)cc12	N370S GC inconclusive (no result: aGal spleen mod, GAA spleen mod, GAA inh, GLA inh pH 4.5)
C1CCC[C@H]2CCCN3CC[C@H](CCCCCC[C@@H]4CCCN5CC[C@H](CC1)OC45)OC23	none (no result: GAA inh, GAA glycogen, GLA inh pH 4.5)
Cc1ccc(N/C=C/C(=O)C(C)(C)C)c(O)c1	GAA glycogen 40µM
C=CCCn1c(Cl)c(C#N)sc1=O	none (no result: GAA inh, GAA glycogen, GLA inh pH 4.5)
Nc1ncc(-c2ccccc2)c(-c2ccc(O)cc2O)n1	N370S GC 14µM (no result: aGal spleen mod, GAA spleen mod, GAA inh, GLA inh pH 4.5)
C/C(=N\NC(=O)CSCc1ccccc1Cl)c1cc(O)ccc1O	GAA glycogen 35µM
O=C1CC(N2CCN(c3ccc(O)cc3)CC2)C(=O)N1Cc1cccs1 (stereo unspecified)	GAA glycogen 6.3µM
Cc1noc(C)c1-c1ccc2ncnc(NCc3ccc(Br)cc3)c2c1	none (no result: GAA inh, GAA glycogen, GLA inh pH 4.5)
O=C(C1=C[C@@H](c2ccc(C(F)(F)F)cc2)C[C@@H](OCc2ccc(CO)cc2)O1)N1CCN(Cc2ccccc2)CC1	N370S GC 13µM (no result: GAA inh)
CCc1ccc(NC(=O)Nc2cccs2)cc1	GAA glycogen inconclusive
Cc1cc(NC(=O)c2c(F)cccc2Cl)no1	none
Cc1cccc2sc(NNC(=O)C3=COCCO3)nc12	GAA glycogen inconclusive
O=C1C=CC(=O)C2=C1C1c3ccccc3C2c2ccccc21	none (no result: GAA inh, GAA glycogen)
O=c1[nH]cc(O)c(=O)[nH]1	GAA glycogen 5µM
C/C(=C\C(=O)c1ccc(C)o1)Nc1ccc2c(c1)OCO2	GAA glycogen 28µM
Oc1ccc(Br)cc1/C=N/n1c(-c2ccccc2)n[nH]c1=S	none (no result: aGal spleen mod, GAA spleen mod, GAA inh, GAA glycogen, GLA inh pH 4.5)
O=C(CSc1ccc2ccccc2c1)N1CCN(c2ccc(O)cc2)CC1	GAA glycogen 16µM (no result: GAA inh)
COc1ccc(/C=N/Nc2nonc2N)cc1OC	GAA glycogen 16µM
Nc1ccc(N2CCOCC2)c2nonc12	GAA glycogen 7µM
CC1CCC/C(=N/Nc2ccc([N+](=O)[O-])cc2[N+](=O)[O-])C1 (stereo unspecified)	GAA glycogen 16µM
CCOC(=O)C(C(C)=O)c1c(Br)c(O)c(O)c2c(C(=O)c3ccc(C)cc3)coc12 (stereo unspecified)	GAA glycogen 32µM
Cc1c(CNCCc2ccc(S(N)(=O)=O)cc2)c(C(=O)O)c(C)n1Cc1ccc(Cl)cc1	GAA glycogen 50µM (no result: N370S GC, aGal spleen mod, GAA spleen mod, GAA inh, GLA inh pH 4.5)
O=C(NNc1nc2ccccc2nc1C(F)(F)F)c1ccccc1	GAA glycogen 11µM
O=C(c1ccncc1)c1ccc(N2CCN(C3CC(=O)N(Cc4cccs4)C3=O)CC2)cc1 (stereo unspecified)	none
CCOc1ccccc1NC(=O)CC1SC(=N)N(c2ccccc2)C1=O (stereo unspecified)	none
